{"source": "PubChem BioAssay AID1894", "about": "(NMMLSC, 2009)", "note": "Screen size: about 5,900 compounds; about 100 (1.7%) were called active. The sample as a whole holds a higher share of actives than the screen did. Values without a mark were called inactive.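 Rule for the calls: active = binding response below 72% of control, or above a set upper limit, though filed actives all read lower; inactive = the rest.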"}
{"target": "Mitogen-activated protein kinase kinase kinase 3 (Homo sapiens) (UniProt Q99759)", "sequence (Q99759 whole entry, looked up)": "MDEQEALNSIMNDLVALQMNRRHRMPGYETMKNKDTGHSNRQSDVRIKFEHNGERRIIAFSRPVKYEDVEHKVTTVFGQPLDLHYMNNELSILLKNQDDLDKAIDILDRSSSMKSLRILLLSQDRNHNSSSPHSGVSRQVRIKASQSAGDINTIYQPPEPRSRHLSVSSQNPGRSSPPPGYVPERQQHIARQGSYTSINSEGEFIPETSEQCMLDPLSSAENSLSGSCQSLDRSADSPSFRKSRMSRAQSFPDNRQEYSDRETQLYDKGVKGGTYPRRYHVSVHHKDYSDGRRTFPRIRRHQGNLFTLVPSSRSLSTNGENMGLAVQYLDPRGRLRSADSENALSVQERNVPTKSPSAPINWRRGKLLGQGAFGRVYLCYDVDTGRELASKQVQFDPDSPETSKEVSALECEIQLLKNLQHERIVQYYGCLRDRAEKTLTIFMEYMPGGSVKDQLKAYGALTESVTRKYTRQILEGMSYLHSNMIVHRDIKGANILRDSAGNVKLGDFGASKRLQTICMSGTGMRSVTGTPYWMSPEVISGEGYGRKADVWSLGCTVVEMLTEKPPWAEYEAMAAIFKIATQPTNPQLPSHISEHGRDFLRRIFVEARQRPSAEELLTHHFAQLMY", "assay": "blockers of MEK5-MEKK3 PB1 association – biochemical, bead multiplex flow cytometry, single concentration, wildtype, confirmation (AID 1894);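 note: 100% = DMSO only wells and 0% = binding blocked by excess unlabeled MEK5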", "details": "Alexa488-MEK5 binding to MEKK3, at 10 µM, stronger effect = lower value"}
{"compound": "CCOc1cc(C(=O)OCC(=O)Nc2cccc(C)c2)ccc1OCC(=O)N1CCOCC1", "binding response (% of control)": "106%"}
{"compound": "COc1cccc(C2CC(c3ccccc3)=NN2S(=O)(=O)c2ccccc2)c1OC", "note": "(stereo not drawn)", "binding response (% of control)": "100%"}
{"compound": "CC(C)(C)c1nnc(NC(=O)C2c3ccccc3Oc3ccccc32)s1", "binding response (% of control)": "100%"}
{"compound": "COc1ccc(NC(=O)Cn2nnc(C(=O)NCCc3ccc(OC)c(OC)c3)c2N)cc1", "binding response (% of control)": "102%"}
{"compound": "COc1ccc(C2CC(c3cccs3)=NN2c2nc(C)c(C(C)=O)s2)cc1OC", "note": "(stereo not drawn)", "binding response (% of control)": "97%"}
{"compound": "CC(=O)N1CCN(S(=O)(=O)c2ccc(C)c([N+](=O)[O-])c2)C1C(C)C", "note": "(stereo not drawn)", "binding response (% of control)": "97%"}
{"compound": "Cc1ccc(NC(=O)COc2ccc(-n3ccnc3)cc2)cc1Cl", "binding response (% of control)": "108%"}
{"compound": "N#C/C(=C\\C1=C(N2CCOCC2)C(=C\\c2ccccc2)/CC1)C(=O)Nc1ccccc1F", "binding response (% of control)": "27% (active)"}
{"compound": "CC1(C)OC(=O)N2CCc3ccccc3C21C", "note": "(stereo not drawn)", "binding response (% of control)": "104%"}
{"compound": "CCOc1nnc(C)c2c(C)n(-c3cccc(Cl)c3)nc12", "binding response (% of control)": "91%"}
{"compound": "CCCn1c(=N)n(CC(=O)c2ccc(Cl)c(Cl)c2)c2ccccc21", "binding response (% of control)": "109%"}
{"compound": "CCn1c(NC(=O)c2ccccc2)c(-c2cccs2)c(=O)c2ccccc21", "binding response (% of control)": "101%"}
{"compound": "Cc1ccc(Nc2nc(CSc3nnc(-c4ccncc4)n3-c3ccccc3C)cs2)cc1", "binding response (% of control)": "103%"}
{"compound": "Cc1ccc(NC(=S)N(CCCN2CCCC2)Cc2cccn2Cc2ccc(Cl)cc2)cc1", "binding response (% of control)": "104%"}
{"compound": "Cc1no[n+]([O-])c1COc1ccccc1/C=C1\\NC(=S)NC1=O", "binding response (% of control)": "101%"}
{"compound": "COc1ccccc1CC(=O)Nc1ccc([N+](=O)[O-])cc1OC", "binding response (% of control)": "98%"}
{"compound": "CCN1CCN(c2ccc(S(=O)(=O)N3CCCCC3)cc2NC(=O)Cc2c(Cl)cccc2Cl)CC1", "binding response (% of control)": "104%"}
{"compound": "O=C1C=CC(=O)N1c1ccc(N2CCCCC2)cc1", "binding response (% of control)": "100%"}
{"compound": "N=c1c2c(-c3ccccc3)c(-c3ccccc3)n(Cc3ccccc3)c2ncn1CCCO", "binding response (% of control)": "110%"}
{"compound": "CCCCNC(=O)N1CCCC(N(C)CCc2ccc(OC)c(OC)c2)C1", "note": "(stereo not drawn)", "binding response (% of control)": "102%"}
{"compound": "COc1ccc(N2CCN(Cc3nnc(-c4ccccc4)o3)CC2)cc1", "binding response (% of control)": "96%"}
{"compound": "O=C(OCC1O[C@@H](OC(=O)c2cc(O)c(O)c(O)c2)[C@@H](OC(=O)c2cc(O)c(O)c(O)c2)[C@@H](OC(=O)c2cc(O)c(O)c(O)c2)[C@@H]1OC(=O)c1cc(O)c(O)c(O)c1)c1cc(O)c(O)c(O)c1", "note": "(stereo partly drawn)", "binding response (% of control)": "1% (active)"}
{"compound": "FC(F)(F)c1nc(-c2ccccc2)ncc1-c1nnnn1-c1ccccc1", "binding response (% of control)": "100%"}
{"compound": "CCCCn1c(SCC(=O)NCCc2ccc(OC)c(OC)c2)nc2c1c(=O)n(C)c(=O)n2C", "binding response (% of control)": "100%"}
{"compound": "O=C(CCCO)N/N=C/c1cc(Br)ccc1O", "binding response (% of control)": "102%"}
{"compound": "Cn1c(=NC(=O)CSCC(=O)N2CCOCC2)sc2ccccc21", "binding response (% of control)": "86%"}
{"compound": "Cc1ccc(N(CCC(=O)O)S(=O)(=O)c2cccc(C(F)(F)F)c2)cc1", "binding response (% of control)": "102%"}
{"compound": "COc1cccc(/C(C)=N/Nc2ncc(Cl)cc2Cl)c1", "binding response (% of control)": "108%"}
{"compound": "Cc1ccc(C(=O)N/C(=C/c2ccco2)C(=O)NCCc2c[nH]c3ccccc23)cc1C", "binding response (% of control)": "105%"}
{"compound": "CCNC(=O)CSc1nc(-c2ccccc2)cs1", "binding response (% of control)": "104%"}
{"compound": "CC(C)(C)NC(=O)Cn1cnc([N+](=O)[O-])n1", "binding response (% of control)": "97%"}
{"compound": "O=c1c(/C=N/O)coc2ccc(Cl)cc12", "binding response (% of control)": "101%"}
{"compound": "Cc1ccc(N2C(=O)CC(N3CCSCC3)C2=O)c(C)c1", "note": "(stereo not drawn)", "binding response (% of control)": "102%"}
{"compound": "Cc1noc(C)c1S(=O)(=O)N(C)Cc1ccccc1", "binding response (% of control)": "103%"}
{"compound": "CC1(C)Cc2cccc(OCC(=O)N3CCN(c4ccc([N+](=O)[O-])cc4)CC3)c2O1", "binding response (% of control)": "103%"}
{"compound": "Cc1ccc2c(C)c(C(=O)N3CCN(c4ccncc4)CC3)oc2c1C", "binding response (% of control)": "108%"}
{"compound": "O=C(Cc1cccc2ccccc12)Nc1ccc2oc(-c3ccccc3)nc2c1", "binding response (% of control)": "102%"}
{"compound": "Cn1c(SCc2nc3ccccc3s2)nnc1-c1ccc2c(c1)OCO2", "binding response (% of control)": "98%"}
{"compound": "Cc1cccn2c(=O)c(/C=C3\\SC(=S)N(CC(C)C)C3=O)c(NCCCOC(C)C)nc12", "binding response (% of control)": "86%"}
{"compound": "CCOC(=O)c1cc2occc2n1CC(=O)N1CCN(C(=O)c2ccco2)CC1", "binding response (% of control)": "95%"}
{"compound": "CC(C)CC(=O)NC(=S)NCc1ccccc1", "binding response (% of control)": "99%"}
{"compound": "O=C(Nc1ccc(Cl)cn1)c1cnn2cccnc12", "binding response (% of control)": "105%"}
{"compound": "COc1ccc(S(=O)(=O)N2CN(CCc3ccc(OC)c(OC)c3)c3nc4ccccc4nc32)cc1", "binding response (% of control)": "97%"}
{"compound": "CCOC(=O)c1sc2nc(C)nc(SCC(N)=O)c2c1C", "binding response (% of control)": "109%"}
{"compound": "CCOC(=O)c1c(-c2ccccc2)csc1NC(=S)NC(=O)c1ccccc1", "binding response (% of control)": "102%"}
{"compound": "Cc1ccc(C)c(CN2CCC(CNC(=O)Nc3ccc(C)c(F)c3)CC2)c1", "binding response (% of control)": "107%"}
{"compound": "CCCCOC(=O)c1ccc(N2C(=O)CC(N3CCN(C/C=C/c4ccccc4)CC3)C2=O)cc1", "note": "(stereo not drawn)", "binding response (% of control)": "104%"}
{"compound": "COC(=O)C1=NN(c2ccccc2)C2C(=O)N(c3ccccc3OC)C(=O)C12", "note": "(stereo not drawn)", "binding response (% of control)": "103%"}
{"compound": "CN(C)CCCN(C(=O)COc1ccccc1)c1nc2c(Cl)cccc2s1", "binding response (% of control)": "108%"}
{"compound": "Cc1cnc(NC(=O)Cn2cnc3c2c(=O)n(C)c(=O)n3C)s1", "binding response (% of control)": "97%"}
{"compound": "c1ccc(Nc2nc(N3CCOCC3)c3ccccc3n2)cc1", "binding response (% of control)": "106%"}
{"compound": "Cc1ccccc1CCN(CC(=O)NC1CCCCC1)C(=O)c1csnn1", "binding response (% of control)": "97%"}
{"compound": "COc1cc(CC(=O)N/N=C/c2ccccc2)c([N+](=O)[O-])cc1OC", "binding response (% of control)": "104%"}
{"compound": "Cc1cc(Cl)ccc1OCc1nc(-c2ccncc2)no1", "binding response (% of control)": "79%"}
{"compound": "CCCc1nnc(SCC(=O)N2C(C)CCCC2C)n1CC", "note": "(stereo not drawn)", "binding response (% of control)": "111%"}
{"compound": "CNC(C)C#Cc1ccc2sc3cc(OC)c(OC)cc3c(=O)c2c1", "note": "(stereo not drawn)", "binding response (% of control)": "104%"}
{"compound": "O=C(OCc1cc(Cl)ccc1OC(F)F)c1cccnc1", "binding response (% of control)": "97%"}
{"compound": "COc1ccc(-c2[nH]ncc2CN(C)Cc2c(C)n[nH]c2C)c(OC)c1", "binding response (% of control)": "109%"}
{"compound": "O=C(CN1C(=O)c2cccnc2Oc2ccc(Cl)cc21)Nc1ccc(F)cc1", "binding response (% of control)": "103%"}
{"compound": "CN1CCN(/N=C/c2ccc(C#N)cc2)CC1", "binding response (% of control)": "86%"}
{"compound": "CCOc1ccc(S(=O)(=O)N(CC(=O)O)c2ccccc2)cc1", "binding response (% of control)": "106%"}
{"compound": "C=C(C)C1CC=C(C)/C(=N\\NC(=O)CNc2ccccc2OC)C1", "note": "(stereo not drawn)", "binding response (% of control)": "109%"}
{"compound": "COc1cccc(/C=N\\NC(=O)C2=NNC(=O)C2C)c1O", "note": "(stereo not drawn)", "binding response (% of control)": "100%"}
